Measurements: PubChem BioAssay (EPA / NIEHS)
Records with an inconclusive call do not appear. The source made the active and inactive calls. How the source made its calls, unless noted: active means hit-call score of the fitted dose curve at least 0.9, where 1 is the maximum; inactive means score below 0.9.

Key:
[1] = target: Paired box protein Pax-6 (Homo sapiens) (UniProt P26367); assay: ATG_Pax6_CIS: Attagene CIS-FACTORIAL HepG2 Assay for human Paired Box 6 (PAX6) (AID 2282956); conditions: HepG2 CIS-FACTORIAL PAX6 reporter transcription, RNA readout; actives raise or lower the signal
Outline: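 Readout: reporter transcript fluorescence after RT-PCR and capillary electrophoresis. Cells: HepG2, transiently transfected with cis-regulated MRTUs. Exposure 24 h. Gain or loss of signal fitted bidirectionally relative to DMSO.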

[2] = ATG_PXRE_CIS: Attagene CIS-FACTORIAL HepG2 Assay for human Pregnane X Receptor Element (PXRE) (AID 2282957); conditions: HepG2 Attagene CIS-FACTORIAL PXRE reporter, mRNA; actives raise or lower the signal
Outline: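 Fluorescent capillary electrophoresis of amplified reporter cDNA gave the signal, collected 24 h after dosing HepG2 cells that held transfected cis-element reporter constructs.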

[3] = ATG_PPRE_CIS: Attagene CIS-FACTORIAL HepG2 Assay for human Peroxisome Proliferator-activated Response Element (PPRE) (AID 2282958); conditions: HepG2 PPRE cis-element reporter, Attagene transcription factor profiling; actives raise or lower the signal
Outline: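 DMSO served as negative control and baseline for bidirectional curve fitting. Signal came from PPRE-regulated reporter mRNA in HepG2 cells, measured 24 h post-dosing by RT-PCR, 6-FAM primer extension and capillary electrophoresis.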

[4] = ATG_RORE_CIS: Attagene CIS-FACTORIAL HepG2 Assay for human RAR-related Orphan Receptor Element (RORE) (AID 2282959); conditions: HepG2 Attagene cis-factorial RORE reporter, mRNA; actives raise or lower the signal
Outline: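 Transfect HepG2 with MRTUs; treat 24 h; extract RNA; RT with oligo(dT); PCR with reporter-specific primers; 6-FAM primer extension; HpaI digest 2 h at 37 C; capillary electrophoresis. Fit vs DMSO, bidirectional.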

[5] = ATG_Sox_CIS: Attagene CIS-FACTORIAL HepG2 Assay for human SRY-box transcription factor (SOX) (AID 2282960); conditions: HepG2 Attagene cis-factorial SOX reporter, mRNA; actives raise or lower the signal
Outline: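 Fluorescence-labelled cDNA fragments from reporter transcripts, sized by CE, give the signal. Cells: HepG2, transiently transfected with cis-regulated reporter units. Exposure 24 h; DMSO negative control; bidirectional curve fitting.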

[6] = target: Transcription factor Sp1 (Homo sapiens) (UniProt P08047); assay: ATG_Sp1_CIS: Attagene CIS-FACTORIAL HepG2 Assay for human Specificity Protein 1 (Sp1) (AID 2282961); conditions: HepG2 Sp1 cis-reporter transcription, actives raise or lower the signal
Outline: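 Chemicals are dosed onto HepG2 cells transfected with multiple cis-promoter reporter constructs, and after 24 h reporter RNA is reverse-transcribed, PCR-amplified and resolved by capillary electrophoresis for fluorescence quantitation; activity is scored up or down against DMSO.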

[7] = ATG_SREBP_CIS: Attagene CIS-FACTORIAL HepG2 Assay for human Sterol Regulatory Element Binding (SREBP) (AID 2282962); conditions: HepG2 Attagene cis-factorial SREBP reporter, mRNA; actives raise or lower the signal
Outline: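 Readout: fluorescent reporter-transcript peaks resolved by capillary electrophoresis after RT-PCR. Cells were human HepG2 carrying transfected cis-promoter reporter constructs, dosed for 24 h. Gain or loss of signal was fitted against DMSO controls.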

[8] = target: Signal transducer and activator of transcription 3 (Homo sapiens) (UniProt P40763); assay: ATG_STAT3_CIS: Attagene CIS-FACTORIAL HepG2 Assay for human Signal Transducer and Activator of Transcription 3 (STAT3) (AID 2282963); conditions: HepG2, Attagene cis-factorial STAT3 reporter transcription; actives raise or lower the signal
Outline: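 HepG2, MRTU-transfected, 24 h dosing. RNA → RT → PCR → FAM label → HpaI → CE. Bidirectional fit vs DMSO.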

[9] = ATG_TA_CIS: Attagene CIS-FACTORIAL HepG2 Assay for human TA Basal Promoter (AID 2282964); conditions: HepG2 Attagene CIS-factorial TA basal promoter reporter; actives raise or lower the signal
Outline: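 Read-out: fluorescent reporter-transcript fragments resolved by capillary electrophoresis after RT-PCR and HpaI digestion. Source: HepG2 cells carrying transiently transfected multi-reporter cis constructs, treated 24 h. Endpoint fitted bidirectionally relative to DMSO.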

[10] = ATG_TCF_b_cat_CIS: Attagene CIS-FACTORIAL HepG2 Assay for human T-Cell-Factor with beta-catenin (TCF/b-cat) (AID 2282965); conditions: HepG2 TCF/beta-catenin cis-reporter transcription, actives raise or lower the signal
Outline: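 Using capillary electrophoresis as the read-out, labelled reporter cDNA fragments from transiently transfected HepG2 were sized and quantified. Exposure lasted 24 hours; activity in either direction was referenced to DMSO.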

[11] = ATG_TAL_CIS: Attagene CIS-FACTORIAL HepG2 Assay for human TAL Basal Promoter (AID 2282966); conditions: HepG2 Attagene cis-factorial TAL promoter reporter; actives raise or lower the signal;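 further: background control endpoint measuring basal TAL promoter reporter mRNA not a specific factor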
Outline: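 Transiently transfected HepG2 (cis-regulated reporter units), 24 h treatment, mRNA read by fluorescent CE after RT-PCR; bidirectional fit, DMSO baseline.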

[12] = ATG_VDRE_CIS: Attagene CIS-FACTORIAL HepG2 Assay for human Vitamin D Receptor Element (VDRE) (AID 2282968); conditions: HepG2 VDRE cis-reporter transcription, actives raise or lower the signal
Outline: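 Steps: transfect HepG2 with multiple reporter transcription units; dose chemicals 24 h; isolate RNA; RT-PCR; label with 6-FAM primer extension; HpaI digest; capillary electrophoresis. Curves fitted both directions against DMSO.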

[13] = target: Estrogen receptor (Homo sapiens) (UniProt P03372); assay: ATG_ERa_TRANS: Attagene TRANS-FACTORIAL HepG2 Assay for human Estrogen Receptor alpha (ERa) (AID 2282970; active means hit-call score of the fitted dose curve at least 0.9, where 1 is the maximum); conditions: HepG2 Attagene TRANS ERa GAL4 reporter, mRNA
Outline: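 One of 30 multiplexed endpoints from a HepG2 TRANS system, this one reports ERa-Gal4-driven reporter mRNA. Transcripts were quantified 24 hours post-dosing by fluorescent RT-PCR and capillary electrophoresis, with activity scored as induction over DMSO.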

[14] = target: X-box-binding protein 1 (Homo sapiens) (UniProt P17861); assay: ATG_Xbp1_CIS: Attagene CIS-FACTORIAL HepG2 Assay for human X-box Binding Protein 1 (XBP1) (AID 2282972); conditions: HepG2 XBP1 cis-element reporter, Attagene multiplex; actives raise or lower the signal
Outline: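 Read-out: fluorescent reporter mRNA fragments resolved by capillary electrophoresis after RT-PCR. Human HepG2 liver cells carried transfected cis-promoter reporter units and were exposed to chemicals for 24 hours. Gain or loss of signal fitted relative to DMSO baseline.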

[15] = ATG_GAL4_TRANS: Attagene TRANS-FACTORIAL HepG2 Assay for GAL4 (Internal Marker) (AID 2282976; active means hit-call score of the fitted dose curve at least 0.9, where 1 is the maximum); conditions: HepG2 Attagene TRANS GAL4 internal marker reporter
Outline: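 HepG2 cells transiently transfected with multiplexed GAL4-UAS reporter constructs were dosed for 24 h. Reporter mRNA was measured by RT-PCR, 6-FAM primer extension, HpaI digestion and capillary electrophoresis, and gain of signal was fitted relative to DMSO.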

[16] = ATG_TGFb_CIS: Attagene CIS-FACTORIAL HepG2 Assay for human Transforming Growth Factor (TGF) (AID 2282967); conditions: HepG2 Attagene CIS TGFb reporter, mRNA transcription; actives raise or lower the signal
Outline: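 Transient MRTU transfection of HepG2 (FuGene 6). Dose 24 h. TriZol RNA, oligo(dT) RT, PCR, 6-FAM primer extension, HpaI cut, CE. Bidirectional fit, DMSO = baseline.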

[17] = target: Steroid hormone receptor ERR1 (Homo sapiens) (UniProt P11474); assay: ATG_ERRa_TRANS: Attagene TRANS-FACTORIAL HepG2 Assay for human Estrogen-Related Receptor alpha (ERRa) (AID 2282971; active means hit-call score of the fitted dose curve at least 0.9, where 1 is the maximum); conditions: HepG2 Attagene TRANS reporter, ERRa transactivation
Outline: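 HepG2 cells transiently transfected with multiplexed GAL4-UAS reporter units reading chimeric ERRa-Gal4 activity; 24 h compound exposure. Reporter mRNA measured by RT-PCR, 6-FAM labelling, HpaI digest and capillary electrophoresis; gain of signal fitted versus DMSO baseline.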

[18] = ATG_M_19_TRANS: Attagene TRANS-FACTORIAL HepG2 Assay for M19 Transcription Factor (Internal Marker) (AID 2282974; active means hit-call score of the fitted dose curve at least 0.9, where 1 is the maximum); conditions: HepG2 Attagene TRANS-FACTORIAL M19 internal marker reporter
Outline: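 Multiplexed TRANS format: HepG2 liver cells bearing transient GAL4-UAS reporter units, chemical treatment 24 h, reporter transcripts quantified by RT-PCR plus capillary electrophoresis. DMSO defines baseline.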

[19] = target: Estrogen-related receptor gamma (Homo sapiens) (UniProt P62508); assay: ATG_ERRg_TRANS: Attagene TRANS-FACTORIAL HepG2 Assay for human Estrogen-Related Receptor gamma (ERRg) (AID 2282977; active means hit-call score of the fitted dose curve at least 0.9, where 1 is the maximum;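 further: hits increase reporter signal over DMSO so potencies reflect activators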); conditions: HepG2 Attagene TRANS reporter, ERRg transactivation
Outline: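 Exogenous NR-Gal4 chimera activity measured as reporter transcript induction after 24 h in transiently transfected HepG2 cells. RNA reverse-transcribed, PCR-amplified, 6-FAM-labelled and resolved by capillary electrophoresis; increase over DMSO baseline.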

Measured: AC50

Chain of Signal transducer and activator of transcription 3 (Homo sapiens) (P40763 whole entry, looked up): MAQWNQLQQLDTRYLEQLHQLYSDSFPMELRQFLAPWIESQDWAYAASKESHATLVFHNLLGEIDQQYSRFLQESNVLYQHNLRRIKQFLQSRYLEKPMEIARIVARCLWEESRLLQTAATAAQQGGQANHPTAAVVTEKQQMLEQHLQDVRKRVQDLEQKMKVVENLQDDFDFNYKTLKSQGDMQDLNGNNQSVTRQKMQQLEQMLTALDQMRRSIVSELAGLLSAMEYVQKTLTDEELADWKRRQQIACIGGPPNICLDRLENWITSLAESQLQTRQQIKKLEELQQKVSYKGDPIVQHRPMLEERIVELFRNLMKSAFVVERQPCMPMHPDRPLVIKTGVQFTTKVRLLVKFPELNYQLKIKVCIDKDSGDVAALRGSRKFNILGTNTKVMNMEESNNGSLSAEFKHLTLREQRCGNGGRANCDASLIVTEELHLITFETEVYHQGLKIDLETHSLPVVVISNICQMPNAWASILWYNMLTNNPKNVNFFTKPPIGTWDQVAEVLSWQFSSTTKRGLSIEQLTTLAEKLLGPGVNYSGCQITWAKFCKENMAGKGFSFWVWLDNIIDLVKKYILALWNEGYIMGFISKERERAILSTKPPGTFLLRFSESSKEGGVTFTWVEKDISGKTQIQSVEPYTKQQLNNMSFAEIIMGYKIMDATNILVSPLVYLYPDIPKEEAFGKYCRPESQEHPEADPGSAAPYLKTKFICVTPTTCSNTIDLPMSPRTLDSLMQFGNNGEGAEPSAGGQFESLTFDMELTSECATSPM
Chain of Transcription factor Sp1 (Homo sapiens) (P08047 whole entry, looked up): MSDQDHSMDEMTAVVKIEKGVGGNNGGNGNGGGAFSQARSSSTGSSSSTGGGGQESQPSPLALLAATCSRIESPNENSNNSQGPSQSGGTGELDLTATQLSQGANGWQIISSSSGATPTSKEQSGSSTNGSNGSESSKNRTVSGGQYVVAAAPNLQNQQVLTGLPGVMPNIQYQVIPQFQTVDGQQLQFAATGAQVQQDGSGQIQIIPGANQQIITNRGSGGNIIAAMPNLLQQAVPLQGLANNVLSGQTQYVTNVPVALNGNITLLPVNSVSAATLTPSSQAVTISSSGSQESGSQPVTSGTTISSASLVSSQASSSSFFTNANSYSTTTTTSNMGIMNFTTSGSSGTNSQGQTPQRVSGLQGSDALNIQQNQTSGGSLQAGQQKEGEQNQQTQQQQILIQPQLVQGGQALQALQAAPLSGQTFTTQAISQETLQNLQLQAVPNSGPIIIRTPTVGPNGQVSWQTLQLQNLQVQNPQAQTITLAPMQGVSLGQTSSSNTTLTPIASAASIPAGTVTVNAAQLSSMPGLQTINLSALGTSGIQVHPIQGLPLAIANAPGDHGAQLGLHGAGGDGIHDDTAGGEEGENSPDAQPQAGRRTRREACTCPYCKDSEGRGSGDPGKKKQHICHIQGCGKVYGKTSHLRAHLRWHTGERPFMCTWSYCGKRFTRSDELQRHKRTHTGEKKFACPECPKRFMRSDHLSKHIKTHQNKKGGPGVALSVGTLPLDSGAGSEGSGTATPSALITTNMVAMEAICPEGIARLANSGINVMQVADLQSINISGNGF
Chain of X-box-binding protein 1 (Homo sapiens) (P17861 whole entry, looked up, the tested form may be a part): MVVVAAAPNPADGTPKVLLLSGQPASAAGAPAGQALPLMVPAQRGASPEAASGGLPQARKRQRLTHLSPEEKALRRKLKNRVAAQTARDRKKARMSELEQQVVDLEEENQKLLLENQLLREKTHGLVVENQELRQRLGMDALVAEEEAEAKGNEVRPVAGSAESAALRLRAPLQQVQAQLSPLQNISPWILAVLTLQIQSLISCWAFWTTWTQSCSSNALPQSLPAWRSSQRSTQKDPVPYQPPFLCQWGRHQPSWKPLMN
Chain of Paired box protein Pax-6 (Homo sapiens) (P26367 whole entry, looked up): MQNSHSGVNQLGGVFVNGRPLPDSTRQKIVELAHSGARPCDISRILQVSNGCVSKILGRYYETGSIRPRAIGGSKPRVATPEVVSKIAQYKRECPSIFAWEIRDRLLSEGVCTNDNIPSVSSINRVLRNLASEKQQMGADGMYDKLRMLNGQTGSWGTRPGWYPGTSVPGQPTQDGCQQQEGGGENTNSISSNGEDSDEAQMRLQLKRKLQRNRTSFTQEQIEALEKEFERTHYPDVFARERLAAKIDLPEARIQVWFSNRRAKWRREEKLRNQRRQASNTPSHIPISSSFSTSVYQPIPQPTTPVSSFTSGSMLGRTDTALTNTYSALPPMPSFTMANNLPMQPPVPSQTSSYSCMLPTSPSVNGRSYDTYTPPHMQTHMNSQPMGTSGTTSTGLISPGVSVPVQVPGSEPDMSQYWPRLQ
Chain of Estrogen receptor (Homo sapiens) (P03372 whole entry, looked up, the tested form may be a part): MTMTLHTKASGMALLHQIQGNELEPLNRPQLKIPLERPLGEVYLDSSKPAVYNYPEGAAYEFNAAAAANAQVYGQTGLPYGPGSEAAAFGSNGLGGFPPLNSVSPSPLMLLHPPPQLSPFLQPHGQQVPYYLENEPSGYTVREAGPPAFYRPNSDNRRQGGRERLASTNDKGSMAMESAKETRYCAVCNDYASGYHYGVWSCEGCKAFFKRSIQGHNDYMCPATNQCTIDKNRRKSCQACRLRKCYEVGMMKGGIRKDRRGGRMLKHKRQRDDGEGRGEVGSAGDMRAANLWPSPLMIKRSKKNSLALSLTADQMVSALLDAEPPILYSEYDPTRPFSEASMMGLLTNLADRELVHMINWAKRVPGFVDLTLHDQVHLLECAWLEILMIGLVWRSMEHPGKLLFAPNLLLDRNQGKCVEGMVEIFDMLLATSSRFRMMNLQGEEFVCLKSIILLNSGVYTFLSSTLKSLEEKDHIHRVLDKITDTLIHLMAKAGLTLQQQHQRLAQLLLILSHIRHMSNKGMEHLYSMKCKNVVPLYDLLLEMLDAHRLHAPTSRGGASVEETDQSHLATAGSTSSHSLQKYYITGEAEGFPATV
Chain of Estrogen-related receptor gamma (Homo sapiens) (P62508 whole entry, looked up, the tested form may be a part): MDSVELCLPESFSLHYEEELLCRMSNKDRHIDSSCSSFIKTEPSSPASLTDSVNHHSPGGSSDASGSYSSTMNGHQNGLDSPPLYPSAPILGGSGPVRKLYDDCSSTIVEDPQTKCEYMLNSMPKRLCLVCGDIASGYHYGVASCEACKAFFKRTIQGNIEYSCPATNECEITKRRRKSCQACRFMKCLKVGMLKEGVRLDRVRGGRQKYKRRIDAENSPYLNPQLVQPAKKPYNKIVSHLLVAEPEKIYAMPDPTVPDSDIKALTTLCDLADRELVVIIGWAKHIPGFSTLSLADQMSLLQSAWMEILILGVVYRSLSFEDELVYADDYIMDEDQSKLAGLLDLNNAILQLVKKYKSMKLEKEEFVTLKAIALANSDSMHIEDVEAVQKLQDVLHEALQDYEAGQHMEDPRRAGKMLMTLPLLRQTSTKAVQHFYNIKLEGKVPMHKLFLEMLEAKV
Chain of Steroid hormone receptor ERR1 (Homo sapiens) (P11474 whole entry, looked up, the tested form may be a part): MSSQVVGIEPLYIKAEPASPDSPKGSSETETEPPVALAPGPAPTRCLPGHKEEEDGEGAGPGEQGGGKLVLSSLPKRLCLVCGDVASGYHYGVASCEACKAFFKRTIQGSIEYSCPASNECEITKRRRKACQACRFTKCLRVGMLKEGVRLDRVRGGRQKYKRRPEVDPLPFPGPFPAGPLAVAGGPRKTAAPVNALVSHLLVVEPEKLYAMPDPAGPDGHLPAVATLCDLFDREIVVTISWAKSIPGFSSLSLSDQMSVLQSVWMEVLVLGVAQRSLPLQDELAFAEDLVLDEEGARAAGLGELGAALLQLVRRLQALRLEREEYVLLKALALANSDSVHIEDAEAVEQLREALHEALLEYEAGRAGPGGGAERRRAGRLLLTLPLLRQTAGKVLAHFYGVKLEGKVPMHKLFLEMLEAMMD

CCCCCC(C)O (stereo not drawn)
not listed: [16] | [17] | [18] | [19]
inactive: all other assays above

OC1CCCCCCCCCCC1
active: [2] 4.47 µM | [13] 10.6 µM
not listed: [12] | [15] | [17] | [18] | [19]
inactive: all other assays above

CC(C)c1ccc2c(C(C)C)cc(C(C)C)c(S(=O)(=O)O)c2c1
active: [2] 1.56 µM | [7] 22.4 µM | [12] 8.94 µM | [13] 45.4 µM
not listed: [17] | [18] | [19]
inactive: all other assays above

CCOCC(=O)O
active: [2] 72 µM
not listed: [13] | [15] | [16] | [19]
inactive: all other assays above

CC(=O)c1ccc[nH]1
not listed: [12] | [17] | [19]
inactive: all other assays above

C#CC1(O)CC[C@H]2[C@@H]3CCC4=CCCC[C@@H]4[C@H]3CC[C@@]21C (stereo partly drawn)
active: [2] 2.58 µM | [3] 33.4 µM | [4] 41.7 µM | [7] 27.4 µM | [9] 16.7 µM | [10] 33.4 µM | [11] 16.8 µM | [16] 9.28 µM | [13] 0.00914 µM
inactive: [1] | [5] | [6] | [8] | [12] | [14] | [15] | [19]

NNC(=O)c1cccc(C(=O)NN)c1
not listed: [13] | [17] | [18] | [19]
inactive: all other assays above
